Data reported in PubChem BioAssay.
The source made the active and inactive calls. Unless noted, no stated cut-off is given here; in the data, active means inhibition above about 30%; inactive means the rest.

Tests used:
[1] = molecular target: Nuclear receptor coactivator 3 (Homo sapiens) (UniProt Q9Y6Q9); assay: SRC3 coactivator transcriptional activity inhibitors, confirmation, cell-based, luminescence, quadruplicate (AID 588792;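 active means mean inhibition over 43.08%, the solvent-only control mean plus 3 SD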;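 further: 0% = DMSO treated cells and 100% = gossypol at 36 µM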); settings: HEK293 GAL4-SRC3 luciferase reporter, at 3.6 µM, stronger effect = higher value
[2] = tested on: transactivating tegument protein VP16 (Human herpesvirus 1), Gal4-VP16 luciferase reporter; assay: VP16 transactivation inhibitors, counter-screen for SRC3 inhibitor project, cell-based, luminescence, high throughput (AID 588794); settings: mammalian cells, VP16-driven luciferase reporter luminescence; at 3.6 µM; stronger effect = higher value

Chain of Nuclear receptor coactivator 3 (Homo sapiens) (Q9Y6Q9 whole entry, looked up, the tested form may be a part): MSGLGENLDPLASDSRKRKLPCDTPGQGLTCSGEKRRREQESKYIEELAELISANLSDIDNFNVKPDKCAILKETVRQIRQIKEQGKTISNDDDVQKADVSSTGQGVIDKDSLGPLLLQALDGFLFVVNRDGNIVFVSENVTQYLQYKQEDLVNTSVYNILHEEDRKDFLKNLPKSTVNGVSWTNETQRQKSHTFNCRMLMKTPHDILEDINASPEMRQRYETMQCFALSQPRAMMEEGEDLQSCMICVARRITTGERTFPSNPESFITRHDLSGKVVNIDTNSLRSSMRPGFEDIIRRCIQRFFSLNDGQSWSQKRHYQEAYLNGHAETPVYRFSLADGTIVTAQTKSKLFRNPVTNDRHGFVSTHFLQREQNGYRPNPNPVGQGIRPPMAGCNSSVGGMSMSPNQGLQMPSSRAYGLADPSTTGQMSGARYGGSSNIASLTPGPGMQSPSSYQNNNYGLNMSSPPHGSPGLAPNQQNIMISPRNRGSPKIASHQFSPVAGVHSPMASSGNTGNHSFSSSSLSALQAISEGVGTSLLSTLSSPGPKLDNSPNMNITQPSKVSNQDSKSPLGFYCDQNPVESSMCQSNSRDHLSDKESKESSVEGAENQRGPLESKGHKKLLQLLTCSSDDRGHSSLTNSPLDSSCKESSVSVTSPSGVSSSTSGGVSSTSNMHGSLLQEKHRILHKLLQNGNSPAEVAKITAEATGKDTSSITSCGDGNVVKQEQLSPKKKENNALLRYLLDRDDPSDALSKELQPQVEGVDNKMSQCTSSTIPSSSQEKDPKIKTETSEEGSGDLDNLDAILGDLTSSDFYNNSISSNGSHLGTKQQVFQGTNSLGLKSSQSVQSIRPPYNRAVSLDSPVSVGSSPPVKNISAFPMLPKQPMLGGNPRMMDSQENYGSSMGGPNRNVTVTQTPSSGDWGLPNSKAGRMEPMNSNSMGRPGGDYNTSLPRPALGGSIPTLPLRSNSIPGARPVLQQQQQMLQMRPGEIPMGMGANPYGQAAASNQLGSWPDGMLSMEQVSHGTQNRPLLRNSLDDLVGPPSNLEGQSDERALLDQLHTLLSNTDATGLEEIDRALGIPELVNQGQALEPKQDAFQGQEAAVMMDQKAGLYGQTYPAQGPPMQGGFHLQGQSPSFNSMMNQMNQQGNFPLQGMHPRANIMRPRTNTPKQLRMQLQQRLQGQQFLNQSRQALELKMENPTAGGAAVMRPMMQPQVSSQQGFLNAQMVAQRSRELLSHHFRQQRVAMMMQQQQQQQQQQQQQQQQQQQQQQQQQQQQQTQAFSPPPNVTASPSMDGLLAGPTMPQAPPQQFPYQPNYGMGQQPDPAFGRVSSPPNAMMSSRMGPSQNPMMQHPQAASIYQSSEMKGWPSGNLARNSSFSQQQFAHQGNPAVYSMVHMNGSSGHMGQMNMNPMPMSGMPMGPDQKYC

Compound | inhibition [1] | inhibition [2]
O=C1N=C(N2CCN(c3ccccc3)CC2)S/C1=C\c1cn[nH]c1-c1ccccc1 | 8.51% (inactive) | 2.8% (inactive)
Clc1ccc(SCc2cc(N3CCOCC3)nc(-c3ccccn3)n2)cc1 | -5.99% (inactive) | 1.33% (inactive)
COc1ccc(S(=O)(=O)NCc2ccncc2)cc1NC(=O)c1ccc(Cl)cc1 | 14.2% (inactive) | 4.55% (inactive)
CCc1ccc(C(=O)COC(=O)c2cncc(Br)c2)cc1 | 10.2% (inactive) | 7.77% (inactive)
CC/C(C)=N/Nc1cccc([N+](=O)[O-])c1 | 2.68% (inactive) | 18% (inactive)
CCOC(=O)c1cccc(NC(=O)CSc2nc3cccnc3n2C)c1 | 9.81% (inactive) | 25.1% (inactive)
CC1Cc2cc(-c3csc(NC(=O)Cc4ccccc4)n3)ccc2N1S(C)(=O)=O (centres undefined) | 23.8% (inactive) | 24.3% (inactive)
CC(=O)c1ccc(Sc2nnnn2-c2ccccc2)c([N+](=O)[O-])c1 | 11.4% (inactive) | -10.4% (inactive)
C/C(=N\NC(=O)c1c(C)nc2ccccn12)c1ccc(O)cc1O | 52.7% (active) | 55.2% (active)
CCCCc1nc2ccccc2c(N)c1CCC (tested in a mixture with another compound) | 8.62% (inactive) | 9.99% (inactive)
CCN(CC)S(=O)(=O)c1cccc(NC(=O)C2SC(=Nc3ccc(C)cc3C)C(C(=O)NC(C)COC)=C2N)c1 (centres undefined) | 6.35% (inactive) | 5.31% (inactive)
C=CCn1c(NCCc2ccccc2)nc2c1c(=O)n(C)c(=O)n2C | 4.32% (inactive) | 28.1% (inactive)
